# Source: PubChem (National Center for Advancing Translational Sciences (NCATS))
# KinaseGlo FLuc: blocks Kinase-Glo luciferase, a counter-screen artifact; Potency, µM (series often up to 38.3 µM), for inactives: at the highest dose activity change, negative = inhibition, most hits filed as inhibitors; Q27757; Kinase-Glo luciferase, ATP luminescence, 8 min; 0.28% of 200,000 active; AID 1379; further: on the % scale 0 is the no-effect control and ±100 the full control effect; nearly all actives have a fitted effect of over 60% in size
#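 Light output from Kinase-Glo luciferase with luciferin and 10 uM ATP in 50 mM imidazole pH 7.2, KCl, MgCl2, Tween 20, BSA; compound pin-delivered, 8-min ambient incubation, then luminescence read.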
# ELG1 genotoxic: genotoxicity induction in ELG1-luciferase HEK293T cells | HEK293T ELG1-luciferase reporter, luminescence, 16 h | Potency, µM (titrated, usually from 46 µM), for inactives: at the top dose activity change, positive = activation, most hits filed as activators | 1.3% of 330,000 active; further: % of control where 0% means no effect; nearly all actives have a fitted effect of over 60% in size
#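 Quantitative HTS format in 1536-well plates. HEK293T ELG1-luciferase reporter cells receive test compound and are incubated 16 hr at 37 °C, 5% CO2; ONE-Glo added, 30 min room temperature, then luminescence read.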
# Rab9 prom act: activates the Rab9 promoter | Huh7 Rab9 promoter-luciferase reporter, luminescence, 24 h | Potency, µM (highest dose often 9.22 µM), for inactives: top-dose activation, negative = inhibition, actives largely listed as activators | 2.8% of 320,000 active; further: % of control where 0% means no effect; nearly all actives have a fitted effect of over 60% in size
#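 Huh7 reporter line, Rab9 promoter upstream of luciferase. Compound exposure 24 h at 37 °C in reduced-serum medium with 10% FBS. Read-out: luminescence.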
# SMN2 splice enh: increases expression of the SMN2 splice variant; HEK293 SMN2-luciferase splicing reporter, luminescence, 30-36 h; 2.8% of 210,000 active; AID 1458; Potency, µM (highest dose often 46.1 µM), inactives show at the highest dose activity change, positive = activation, hits mostly activators; further: % of control where 0% means no effect; nearly all actives have a fitted effect of over 55% in size
#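 HEK293 cells carry an SMN2 […]–luciferase reporter in which exon 7 inclusion puts luciferase in frame. Cells were plated 10-12 h before compound addition, then incubated 30-36 h at 37C. ONE-Glo luminescence was read; sodium butyrate at 4.5 mM final served as control.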
# NPC1 prom act: activators of NPC1 promoter; Huh7 NPC1 promoter luciferase reporter, 24 h; Potency, µM (series often up to 9.22 µM), for inactives: at the top dose activation, usual class: activators; 2.4% of 320,000 active; further: % of control where 0% means no effect; nearly all actives have a fitted effect of over 60% in size
#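 Stably transfected Huh7 (NPC1 promoter→luciferase), 1500 cells/well in Opti-MEM + 10% FBS, 2 h settle, then compound 24 h at 37 °C. Luminescence after 10 min with Amplite reagent.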
# FLuc counter: inhibits or activates purified firefly luciferase, miR-21 counter-screen; AID 588342; purified FLuc, Km substrates, luminescence inhibition; Potency, µM (top dose mostly 57.5 µM), inactives show at the top dose activity change, negative = inhibition, hits mostly inhibitors; P08659; 6.9% of 360,000 active;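 further: plate controls were vehicle for no effect and reference inhibitor for full effect; nearly all actives have a fitted effect of over 55% in size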
# Target sequence (P08659 whole entry, looked up): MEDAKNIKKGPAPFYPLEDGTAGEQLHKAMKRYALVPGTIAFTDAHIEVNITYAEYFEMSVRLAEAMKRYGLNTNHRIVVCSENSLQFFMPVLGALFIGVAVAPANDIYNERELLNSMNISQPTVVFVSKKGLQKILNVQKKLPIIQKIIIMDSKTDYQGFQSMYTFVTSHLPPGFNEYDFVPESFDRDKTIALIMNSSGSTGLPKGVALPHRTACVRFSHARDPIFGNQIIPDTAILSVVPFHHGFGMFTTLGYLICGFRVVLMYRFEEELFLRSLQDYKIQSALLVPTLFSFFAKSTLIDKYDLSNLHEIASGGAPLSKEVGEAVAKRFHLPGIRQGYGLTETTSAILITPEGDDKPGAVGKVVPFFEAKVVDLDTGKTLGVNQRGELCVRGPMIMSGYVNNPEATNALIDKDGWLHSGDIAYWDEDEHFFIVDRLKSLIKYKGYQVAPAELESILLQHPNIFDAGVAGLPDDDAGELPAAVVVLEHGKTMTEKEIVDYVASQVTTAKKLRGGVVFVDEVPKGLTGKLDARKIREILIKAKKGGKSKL
#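 Biochemical qHTS of compounds, final roughly 60 µM downward over six points, against 10 nM purified firefly luciferase using Km concentrations of substrates (10 uM D-luciferin, 10 uM ATP) in Tris acetate pH 7.5 buffer; luminescence output.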
# Starred values were filed as active, the others as inactive; ? = inconclusive; / = no result given; [ ] = remark or other dose. This is a sample that favours compounds with a hit; in the whole collection about 7.5% have one here. The call rests on the fitted dose curve; in most records, active means well fitted curve in the direction sought with a large enough effect; inconclusive means small, poorly fitted or top-dose-only effect, or another doubt; inactive means no such curve, though single readings can be large; an effect the other way counts as inactive or inconclusive. Potency means the concentration at half of the fitted maximal effect.
SMILES,KinaseGlo FLuc,ELG1 genotoxic,Rab9 prom act,SMN2 splice enh,NPC1 prom act,FLuc counter
CCOC(=O)c1cccc(NC(=O)c2cc(-c3ccc(Cl)s3)nc3ccccc23)c1,/,/,/,3%,/,-13%
COCCCN1C(=O)c2ccc(C(=O)Nc3cccc(OC)c3)cc2C1=O,?,?,8%,-8%,-1%,11µM*
CCn1c(SCC(=O)c2ccc3c(c2)OCCO3)nnc1-c1ccco1,4%,-1%,0%,21%,2%,8.5µM*
CC(C)c1ccc(NC(=O)Cn2cc(S(=O)(=O)Cc3ccccc3Cl)c3ccccc32)cc1,/,/,/,/,/,-11%
COc1ccc(-c2cn(-c3ccc(C)cc3)c(S(=O)(=O)CC(=O)Nc3ccccc3)n2)cc1,/,/,/,13µM*,/,?
COc1ccc(-c2noc(CCC(=O)O)n2)cc1,-1%,0%,-12%,-17%,-5%,-26%
COc1cc(/C=N/N=C(\N)c2nonc2N)ccc1O,-11%,?,20%,17%,12%,21µM*
Cc1cccc(C)c1NC(=O)c1sc(-n2nc(C)c(Cc3ccccc3)c2C)nc1C,/,/,/,/,/,-3%
COc1ccccc1C(=O)O/N=C(\N)c1ccccc1Cl,1%,?,?,22µM*,4%,?
COc1ccccc1C(=O)Oc1ccc(C(C)C)cc1,0%,?,-1%,-7%,-3%,9.5µM*
O=C(COc1ccccc1F)Nc1c(C(=O)Nc2cccc(F)c2)oc2ccccc12,/,/,/,6%,/,6%
CCN(CC)CCOC(=O)c1ccc(NC(=O)c2cc3cccc(OC)c3oc2=O)cc1,/,/,/,/,/,-9%
O=C(Cc1ccccc1)Nc1nc(=O)c2ccccc2s1,-3%,4%,/,1%,-2%,5%
COc1ccc(Nc2cc(C(=O)NCc3ccccc3)c3ccccc3n2)cc1OC,/,/,/,1%,/,-10%
Cc1ccsc1/C=N/NC(=O)C(O)c1ccccc1 (stereo not given),/,0%,6%,/,-2%,-4%
CC(=O)Nc1ccc2nc(NC(=O)c3cccnc3)sc2c1,-15%,11%,?,/,?,12µM*
O=C(c1ccco1)N1CCN(C(c2ccccn2)c2nnnn2C2CCCC2)CC1 (stereo not given),-3%,?,?,13µM*,?,15µM*
CCOC(=O)c1cc(C(=O)NCc2ccc(Cl)cc2Cl)nn1C,-4%,-2%,2%,4%,-3%,-11%
CCC(=O)Nc1cccc(NC(=S)NC(=O)c2ccccc2C)c1,0%,0%,?,18%,?,15µM*
CCCN(CCC)C(=O)c1nn(C)c2c1CSc1ccc(C)cc1-2,/,/,/,/,/,0%
O=C(Nc1ccon1)c1ccc(N2CCCCC2)c([N+](=O)[O-])c1,7%,16%,2µM*,14µM*,2.8µM*,12µM*
Cc1c(NC(=O)c2cccc(NS(C)(=O)=O)c2)c(=O)n(-c2ccccc2)n1C,/,-9%,-1%,/,1%,-2%
CCCc1nnc(NC(=O)c2c(O)c3c([nH]c2=O)CCCC3)s1,14%,3%,?,11%,28%,2%
CC(=O)Nc1ccccc1C(=O)C(=O)Nc1ccc(F)c(Cl)c1,/,?,3.2µM*,/,4µM*,3%
CCOc1ccc(OCCSc2nc3ccccc3[nH]2)cc1,4%,8%,2%,-111%,2%,?
SMILES,KinaseGlo FLuc,ELG1 genotoxic,Rab9 prom act,SMN2 splice enh,NPC1 prom act,FLuc counter
CC(=O)Nc1ccc(NC(=O)CSc2nnc(NC(=O)c3cccc(F)c3)s2)cc1,/,?,3.2µM*,/,?,0.67µM*
O=C1CCCN1CCCN=c1c([N+](=O)[O-])nn(-c2ccc(Cl)cc2)n1O,2%,13%,18%,8%,11%,-2%
CCC1CCCCN1C(=O)CSc1nnc(-c2cccc(Cl)c2)o1 (stereo not given),4%,18µM*,13%,?,28%,?
C/C(=N\OC(=O)c1ccc(C)cc1)c1sc(C)nc1C,-10%,0%,-2%,-10%,-4%,2.7µM*
CC(C)c1ccc(C2=CC(c3cccc(Cl)c3)n3c(nc4ccccc43)N2)cc1 (stereo not given),/,/,/,/,/,21µM*
Cc1nn2c(-c3ccco3)ccnc2c1-c1ccc(Cl)cc1,/,/,/,-13%,/,5.4µM*
Cc1ccc(C)c(NC(=O)CN2CCSc3ccc(S(=O)(=O)N4CCCC4)cc32)c1,/,/,/,/,/,2%
Cc1cc(NC(=O)CSc2nnc(C(F)(F)F)n2C)no1,/,2%,/,/,/,/
Cc1cccc2nc(=S)n(C(=O)c3ccco3)n12,3.2µM*,?,1.3µM*,50%,?,1.1µM*
CC(=O)c1cccc(NC(=S)NC(=O)c2cncc(Br)c2)c1,/,10%,?,/,2.5µM*,?
COc1ccc(C(=O)CSc2nnc(-c3ccc(C)cc3)o2)cc1,0%,?,-7%,1%,0%,-1%
COc1cc(/C=N/NC(=O)c2cccc(NC(=O)c3ccccc3C)c2)ccc1O,/,-10%,-1%,/,12%,19µM*
Cc1c(C(=O)NCc2ccc(Cl)cc2)sc2nc3n(c(=O)c12)CCC3,/,/,/,/,/,-11%
CCN(C(=O)Nc1cccc(Cl)c1)c1ccccc1,/,-4%,6%,/,-4%,-2%
Cc1ccnc(NC(=O)c2ccccc2NC(=O)c2ccc(Cl)cc2Cl)c1,/,?,-14%,/,-23%,12µM*
CC(=O)c1c(C(C)=O)c(C)n(NC(=O)c2ccncc2)c1C,2%,3%,-2%,25µM*,-1%,5%
S=C(Nc1ccc(Cl)cc1)c1nc2ccccc2s1,2%,11%,3.5µM*,?,4µM*,6.7µM*
COc1ccccc1C(=O)NC(CCSC)C(=O)NNC(=O)c1ccncc1 (stereo not given),/,-1%,0%,/,-1%,2%
CN(C)CCN=Cc1c(O)n(-c2ccc(S(=O)(=O)N3CCOCC3)cc2)c(=O)c2ccccc12,/,-1%,-3%,/,0%,1%
CC(=O)c1cc(Cl)ccc1OCC(=O)NC1CCCC1,/,-1%,?,/,?,17µM*
CCCn1c(C)nc2c(NC3CCN(Cc4ccccc4)CC3)nc(C)nc21,-1%,/,/,-12%,/,/
O=C(CCCN1C(=O)S/C(=C/C=C/c2ccccc2)C1=O)Nc1ccc(C(=O)O)cc1,/,7%,-4%,/,1%,0%
Cc1ccc2nc(NC(=O)COC(=O)c3ccco3)sc2c1,0%,/,/,30%,/,13µM*
CSc1cccc(NC(=O)c2cnn3ccccc23)c1,/,?,2µM*,/,2.5µM*,4.3µM*
